Assays:
Assay in all cases: universal protein binding microarray (PBM); transcription factors of Arabidopsis thaliana; high values mean tight binding
[1] = target: T1, GST-ANAC092(1-176) (Arabidopsis thaliana, UniProt Q9FKA0 1-176); settings: protein: recombinant; tags: GST; chain copies: 2; dsDNA, one strand shown
T1 sequence: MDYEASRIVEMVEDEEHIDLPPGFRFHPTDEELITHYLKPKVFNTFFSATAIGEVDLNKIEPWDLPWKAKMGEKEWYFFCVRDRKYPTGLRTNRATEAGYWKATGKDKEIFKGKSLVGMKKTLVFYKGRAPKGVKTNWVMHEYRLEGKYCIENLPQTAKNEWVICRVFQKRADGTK
Method in brief: (§1)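 GST-tagged proteins (NAC-domain, full-length or DNA-binding-domain) were induced in cells, with zinc acetate supplied for zinc-finger proteins, then purified on glutathione–Sepharose 4B. Each was tested in duplicate at 200 to 500 nM final on custom all-10-mer Agilent 4 × 180K arrays rendered double-stranded by primer extension. The binding value is the normalised enrichment score (E-score) across gapped and ungapped 8-mers.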

[2] = target: T2, GST-ANAC019 NAC domain (Arabidopsis thaliana, UniProt Q9C932 14-162); settings: protein: recombinant; tags: GST; chain copies: 2; dsDNA, one strand shown
T2 sequence: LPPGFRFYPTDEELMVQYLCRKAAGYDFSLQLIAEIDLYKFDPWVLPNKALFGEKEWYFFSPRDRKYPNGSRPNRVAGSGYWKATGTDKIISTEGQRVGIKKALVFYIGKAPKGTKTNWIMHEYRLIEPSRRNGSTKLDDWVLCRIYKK
Method in brief: as §1

[3] = target: T3, GST-ATAF1 NAC domain (Arabidopsis thaliana, UniProt Q39013 7-158); settings: protein: recombinant; tags: GST; chain copies: 2; dsDNA, one strand shown
T3 sequence: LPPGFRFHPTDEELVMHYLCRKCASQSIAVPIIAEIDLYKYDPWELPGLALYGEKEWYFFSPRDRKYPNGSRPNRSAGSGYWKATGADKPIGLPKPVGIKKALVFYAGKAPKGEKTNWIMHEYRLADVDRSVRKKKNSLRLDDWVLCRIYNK
Method in brief: as §1

[4] = target: T4, GST-ANAC092(1-285) full length (Arabidopsis thaliana, UniProt Q9FKA0 1-285); settings: protein: recombinant; tags: GST; chain copies: 2; dsDNA, one strand shown
T4 sequence: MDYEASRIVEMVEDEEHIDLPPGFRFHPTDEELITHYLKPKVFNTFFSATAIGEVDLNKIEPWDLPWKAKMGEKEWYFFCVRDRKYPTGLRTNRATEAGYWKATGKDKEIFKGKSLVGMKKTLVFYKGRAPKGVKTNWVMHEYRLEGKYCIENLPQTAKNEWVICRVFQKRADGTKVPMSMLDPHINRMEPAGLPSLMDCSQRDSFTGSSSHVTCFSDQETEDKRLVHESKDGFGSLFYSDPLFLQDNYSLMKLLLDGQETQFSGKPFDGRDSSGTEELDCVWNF
Method in brief: as §1

[5] = target: T5, GST-NAP(1-166) (Arabidopsis thaliana, UniProt O49255 1-166); settings: protein: recombinant; tags: GST; chain copies: 2; dsDNA, one strand shown
T5 sequence: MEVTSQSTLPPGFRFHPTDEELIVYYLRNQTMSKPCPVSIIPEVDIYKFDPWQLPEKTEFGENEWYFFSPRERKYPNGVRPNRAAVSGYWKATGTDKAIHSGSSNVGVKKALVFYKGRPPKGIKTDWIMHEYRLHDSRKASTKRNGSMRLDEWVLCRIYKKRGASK
Method in brief: as §1

[6] = target: T6, GST-NST2(1-184) (Arabidopsis thaliana, UniProt Q9M274 1-184); settings: protein: recombinant; tags: GST; chain copies: 2; dsDNA, one strand shown
T6 sequence: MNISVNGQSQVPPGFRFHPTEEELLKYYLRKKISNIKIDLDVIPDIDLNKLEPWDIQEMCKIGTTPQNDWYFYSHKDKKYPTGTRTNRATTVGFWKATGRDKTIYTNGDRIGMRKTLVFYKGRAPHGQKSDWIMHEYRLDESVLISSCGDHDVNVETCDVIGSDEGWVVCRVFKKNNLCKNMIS
Method in brief: as §1

[7] = target: T7, GST-SND1(1-203) (Arabidopsis thaliana, UniProt Q9LPI7 1-203); settings: protein: recombinant; tags: GST; chain copies: 2; dsDNA, one strand shown
T7 sequence: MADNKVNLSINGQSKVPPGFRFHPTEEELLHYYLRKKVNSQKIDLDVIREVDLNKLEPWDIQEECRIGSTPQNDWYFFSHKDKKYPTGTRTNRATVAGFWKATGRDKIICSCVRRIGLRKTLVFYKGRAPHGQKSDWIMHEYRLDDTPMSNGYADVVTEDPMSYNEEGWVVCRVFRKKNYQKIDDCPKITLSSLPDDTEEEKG
Method in brief: as §1

[8] = target: T8, GST-VND3 NAC domain (Arabidopsis thaliana, UniProt Q9FH59 12-162); settings: protein: recombinant; tags: GST; chain copies: 2; dsDNA, one strand shown
T8 sequence: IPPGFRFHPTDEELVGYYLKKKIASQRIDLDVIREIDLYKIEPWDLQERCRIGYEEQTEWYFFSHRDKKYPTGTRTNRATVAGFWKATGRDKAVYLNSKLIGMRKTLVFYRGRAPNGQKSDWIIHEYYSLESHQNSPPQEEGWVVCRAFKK
Method in brief: as §1

[9] = target: T9, GST-VND7 NAC domain (Arabidopsis thaliana, UniProt Q9C8W9 9-158); settings: protein: recombinant; tags: GST; chain copies: 2; dsDNA, one strand shown
T9 sequence: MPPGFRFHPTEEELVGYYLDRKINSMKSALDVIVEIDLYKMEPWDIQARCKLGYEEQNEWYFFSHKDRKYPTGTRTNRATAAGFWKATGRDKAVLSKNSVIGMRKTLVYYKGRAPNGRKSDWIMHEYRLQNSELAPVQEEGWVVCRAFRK
Method in brief: as §1

[10] = target: T10, GST-ANAC055(1-171) (Arabidopsis thaliana, UniProt Q9LDY8 1-171); settings: protein: recombinant; tags: GST; chain copies: 2; dsDNA, one strand shown
T10 sequence: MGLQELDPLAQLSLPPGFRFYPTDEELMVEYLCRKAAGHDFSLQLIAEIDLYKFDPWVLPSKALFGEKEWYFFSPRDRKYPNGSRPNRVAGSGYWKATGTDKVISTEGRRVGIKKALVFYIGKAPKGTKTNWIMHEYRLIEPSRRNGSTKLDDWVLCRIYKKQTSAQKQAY
Method in brief: as §1

[11] = target: GST-NTL6(1-168) (Arabidopsis thaliana, UniProt Q9SCK6 1-168); settings: protein: recombinant; tags: GST; chain copies: 2; dsDNA, one strand shown
Method in brief: as §1

[12] = target: GST-WRKY1(266-371) (Arabidopsis thaliana, UniProt Q9SI37 266-371); settings: protein: recombinant; tags: GST; dsDNA, one strand shown
Method in brief: as §1

[13] = target: T11, GST-NTL8 NAC domain (Arabidopsis thaliana, UniProt Q9XIN7 14-156); settings: protein: recombinant; tags: GST; chain copies: 2; dsDNA, one strand shown
T11 sequence: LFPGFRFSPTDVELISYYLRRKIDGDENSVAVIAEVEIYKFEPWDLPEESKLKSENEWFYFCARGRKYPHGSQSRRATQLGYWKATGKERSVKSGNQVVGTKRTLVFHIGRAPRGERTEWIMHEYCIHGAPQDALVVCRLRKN
Method in brief: as §1

Sequence of GST-WRKY1(266-371) (Q9SI37 266-371): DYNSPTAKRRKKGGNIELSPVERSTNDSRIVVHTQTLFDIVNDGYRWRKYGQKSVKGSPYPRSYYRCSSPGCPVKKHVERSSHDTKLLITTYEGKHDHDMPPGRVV
Sequence of GST-NTL6(1-168) (Q9SCK6 1-168): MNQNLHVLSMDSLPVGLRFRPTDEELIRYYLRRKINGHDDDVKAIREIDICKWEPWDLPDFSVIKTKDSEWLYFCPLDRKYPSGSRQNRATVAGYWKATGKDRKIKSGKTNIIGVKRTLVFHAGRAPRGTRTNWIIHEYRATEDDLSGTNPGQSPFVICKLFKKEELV

Sequence	binding signal [1]	binding signal [2]	binding signal [3]	binding signal [4]	binding signal [5]	binding signal [6]	binding signal [7]	binding signal [8]	binding signal [9]	binding signal [10]	binding signal [11]	binding signal [12]	binding signal [13]
ACGCTACC	0.455 E-score	0.118 E-score	0.144 E-score	0.48 E-score	0.0969 E-score	0.34 E-score	0.475 E-score	0.0872 E-score	0.181 E-score				
CTTTACGC	0.294 E-score	0.0905 E-score		0.302 E-score	0.081 E-score	0.193 E-score	0.408 E-score	0.0839 E-score	0.137 E-score				
CACGCTAC	0.46 E-score	0.167 E-score	0.167 E-score	0.476 E-score		0.298 E-score	0.441 E-score	0.0671 E-score	0.135 E-score	0.0982 E-score			
CGTCAACA	0.149 E-score	0.0912 E-score	0.156 E-score	0.196 E-score	0.116 E-score	0.111 E-score	0.181 E-score	0.0753 E-score		0.135 E-score	0.0991 E-score	0.435 E-score	
GTACGCGA	0.245 E-score		0.234 E-score	0.4 E-score	0.188 E-score	0.129 E-score	0.288 E-score	0.11 E-score	0.133 E-score	0.0563 E-score			
ACGCTACT	0.385 E-score	0.123 E-score	0.288 E-score	0.425 E-score	0.236 E-score	0.314 E-score	0.394 E-score	0.241 E-score		0.226 E-score		0.092 E-score	0.0894 E-score
AATGCGTA	0.371 E-score		0.142 E-score	0.387 E-score	0.183 E-score	0.212 E-score	0.414 E-score	0.148 E-score	0.118 E-score	0.0991 E-score			
TTGACCAA	0.232 E-score	0.063 E-score	0.066 E-score	0.226 E-score			0.0845 E-score	0.0958 E-score		0.0923 E-score		0.491 E-score	
TTAAGGAA	0.11 E-score		0.0827 E-score	0.131 E-score		0.139 E-score	0.39 E-score	0.24 E-score		0.0521 E-score	0.48 E-score	0.0668 E-score	0.293 E-score
CCACGCTA	0.405 E-score	0.155 E-score		0.432 E-score		0.219 E-score	0.329 E-score	0.0665 E-score					0.0925 E-score
AAGGAATC	0.172 E-score		0.0816 E-score	0.251 E-score		0.0867 E-score	0.292 E-score	0.0823 E-score			0.42 E-score		0.328 E-score
ACACGCCT	0.319 E-score	0.189 E-score	0.212 E-score	0.411 E-score			0.0623 E-score	0.0938 E-score		0.173 E-score			
CTTGACTA		0.0925 E-score	0.142 E-score			0.0888 E-score	0.0644 E-score	0.159 E-score		0.0781 E-score		0.462 E-score	0.0949 E-score
ACACTCCA	0.398 E-score	0.0899 E-score	0.17 E-score	0.429 E-score		0.226 E-score	0.278 E-score	0.0605 E-score		0.15 E-score			
TGAAGTCA				0.133 E-score		0.0789 E-score	0.196 E-score	0.0873 E-score			0.229 E-score	0.426 E-score	0.165 E-score

From publication PMC4081100, “A DNA-binding-site landscape and regulatory network analysis for NAC transcription factors in Arabidopsis thaliana”
